This is part of a sample that, as a whole, favours compounds with a hit. Of some 83,000 tested, about 20% had one in any assay.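 Treatment: one concentration, 48 hours, 96-well format. Scoring: percent growth, with anything below 10 considered active.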 Unmarked numbers belong to inactive results. Active and inactive are the calls of the source.
These compounds were tested on SK-MEL-2 melanoma (assay: NCI-60 one-dose screen, 48 h (100 = growth as untreated, 0 = no growth, -100 = all killed)). Conditions: 10 µM unless noted.
Method: Growth inhibition of the SK-MEL-2 human tumor cell line is measured as a screen for anti-cancer activity. Cells are grown in 96 well plates and exposed to the test compound for 48 hours. Compounds are tested at a single concentration, which is 10^-5 M for most compounds. The reported endpoint is percent growth (GI% or GIPRCNT), where numbers from 0 - 100% represent growth inhibition, and numbers from -100% - 0 represent cell death. For example, a value of 40 represents 60% growth inhibition. A value of 0 means no net growth occurred over the course of the experiment. A value of -40 indicates 40% of cells at the beginning of the experiment died by the end of the experiment. A value of -100 means all cells are dead at the end of the experiment.
NCI-60 Human Tumor Cell Lines Screen was performed using the standard one-dose NCI protocol, which is described in more detail at https://dtp.cancer.gov/discovery_development/nci-60/default.htm.
Compounds with GIPRCNT values below 10 were considered active. Activity score was based on GIPRCNT using the following formula: […]
Score is 0 for GIPRCNT values of 100 or above, 50 for GIPRCNT values of 0, and 100 for GIPRCNT values of -100.

Q: How did the growth turn out when `Cc1ccc(-n2nnc(C3=NCCc4c3[nH]c3ccc(Cl)cc43)c2C)cc1` was run?
A: 62.6%

Q: Which growth does the source give for `CC(=O)c1sc(-c2ccccc2)cc1N` here?
A: 109%

Q: For `Cn1cc(-c2ccc3nc(-c4ccc(CC(=O)Nc5cc(C(C)(C)C)no5)cc4)cnc3c2)cn1`, which growth is on record?
A: 22.2% [30 µM]

Q: How did the growth turn out when `N#Cc1c(N)nc2c(nnn2-c2cccc(Br)c2)c1N` was run?
A: 103%

Q: `CN1CCN(C(=O)[C@@]2(C)CC[C@]3(C)CC[C@]4(C)C(=CC[C@@H]5[C@@]6(C)C/C(=C/c7ccncc7)C(=O)C(C)(C)[C@@H]6CC[C@]54C)[C@@H]3C2)CC1` was tested. Which growth did it give?
A: 85.1%

Q: For `O=C1CC(c2ccc3c(c2)OCO3)Nc2cc3c(cc21)OCO3` (stereo not given), which growth is on record?
A: 11.7%

Q: How did the growth turn out when `C=CCN1C(=O)[C@]2(SC1=S)[C@H](c1cccc(Cl)c1)CN(C)[C@]21C(=O)NC2C=CC(Cl)=C[C@H]21` (stereo not given in full) was run?
A: 44.2%

Q: How did the growth turn out when `NC(=S)N/N=C/C(=O)O` was run?
A: 85.3%

Q: How did the growth turn out when `COc1ccc(/C=N/NC(=O)Cn2c(-c3ccc(S(C)(=O)=O)cc3)nc3cc(Cl)ccc32)cc1` was run?
A: 21.2%

Q: How did the growth turn out when `CNC(=O)NCC1OC(n2cnc3c(NC(=O)Nc4ccccc4)ncnc32)C2OC(C)(C)OC12` (stereo not given) was run?
A: 104%

Q: How did the growth turn out when `COc1ccc(C2=NC(=O)NC2c2ccc(OC)cc2)cc1` (stereo not given) was run?
A: 59.9%

Q: With `COc1ccc(OC)c(Nc2nc3nonc3nc2Nc2cc(OC)ccc2OC)c1` as the compound, how does the growth read?
A: 64.5%

Q: With `Nc1c(-c2nc3ccccc3c(=O)[nH]2)nnn1-c1ccc(Cl)cc1` as the compound, how does the growth read?
A: 96.3%

Q: `CCOC(=O)c1ccc(NC(=O)CCCN(CC)CC)cc1` was tested. Which growth did it give?
A: 73%

Q: For `C=C(Cl)COC(=O)C(C)(C)O`, which growth is on record?
A: 92.9%

Q: How did the growth turn out when `COc1ccc(/C(C)=C(\c2ccc(Cl)cc2)c2ccc(OCCN3CCCCC3)cc2)cc1F` was run?
A: 64.1%

Q: With `C=C(C)[C@@H]1CC[C@]2(CO)CC[C@]3(C)[C@H](CC[C@@H]4[C@@]5(C)C=C(C#N)C(=O)C(C)(C)[C@@H]5CC[C@]43C)[C@@H]12` as the compound, how does the growth read?
A: 30.1%

Q: For `COc1cc2c(cc1OC)-c1ccc3cc4c(cc3c1N(CCCN(C)C)C2)OCO4`, which growth is on record?
A: 45.4%

Q: With `CCOC(=O)c1c(C)nc2c(c1N)/C(=C/c1ccc(OC)cc1)C(=O)N2Cc1ccc(F)cc1` as the compound, how does the growth read?
A: -27.5% (active)

Q: Which growth does the source give for `Cc1cc(=O)c2cc3nc(-c4cccnc4)oc3c(Br)c2o1` here?
A: 131%

Q: With `COc1ccc(NC(=O)c2cccc(-c3cc(=O)c4c(O)c(OC)c(OC)cc4o3)c2)cc1` as the compound, how does the growth read?
A: 83.4%

Q: Which growth does the source give for `O=C(Nc1ccccc1Cl)OCCN1CCOCC1` here?
A: 96.7%

Q: Which growth does the source give for `CC[C@@H](C[C@H](CCO)c1ccccc1)c1cc2ccccc2o1` here?
A: 81.3%

Q: With `CCOC(=O)c1c(C)[nH]c(C(=O)CCC(=O)OC)c1C` as the compound, how does the growth read?
A: 83.1%

Q: `N#Cc1cnn2c(-c3ccc(Cl)cc3)nc(NC3CC3)nc12` was tested. Which growth did it give?
A: 99.8%

Q: How did the growth turn out when `COc1ccc(/C(C)=C(\c2ccc(Cl)cc2)c2ccc(OCCN3CCCCCC3)cc2)cc1F` was run?
A: 74.5%

Q: `Nc1ccc(S(=O)(=O)Nc2ccsc2-c2nc(-c3ccccc3)no2)cc1` was tested. Which growth did it give?
A: 32.3%

Q: How did the growth turn out when `Cc1nc(-c2ccccc2)cc2c(O)c(C(=O)N/N=C/c3ccc(N(C)C)cc3)[nH]c(=O)c12` was run?
A: 99.7%

Q: With `C=C1C(=O)O[C@H]2[C@H]1CC/C(Cn1cc(CNCCc3c[nH]c4ccc(Cl)cc34)nn1)=C\CC[C@@]1(C)O[C@@H]21` as the compound, how does the growth read?
A: 52.3%

Q: `c1ccc2[nH]c(SSc3nc4ncncc4[nH]3)nc2c1` was tested. Which growth did it give?
A: 57.2%

Q: Which growth does the source give for `CCn1nc(C#Cc2c(C)ccc3c(Nc4ccc(Cl)cc4)nccc23)c2c(N)ncnc21` here?
A: -50.8% (active)

Q: Which growth does the source give for `O=C1c2ccccc2C(=O)c2cc(Cn3cc[n+](Cc4ccc5ccccc5c4)c3)ccc21` here?
A: 89.1%

Q: `COc1cc2c(O)n(CCCn3ccnc3)c3c4cnc5cccc(c(=O)c3c2cc1OC)c54` was tested. Which growth did it give?
A: 71%

Q: Which growth does the source give for `COc1ccc(-c2nc3sc4c(c3c(=O)[nH]2)CCCC4)c2ccccc12` here?
A: 29.4%

Q: How did the growth turn out when `Cc1cc2c(F)c(Oc3ncnc(Nc4ccc(N5C[C@@H](C)N[C@@H](C)C5)cc4)c3C#N)cc(F)c2[nH]1` was run?
A: 96.9%

Q: Which growth does the source give for `Clc1ccc(/C=C/c2nc(Nc3ccc(Cl)cc3)c3ccccc3n2)cc1` here?
A: 106%

Q: With `COc1ccc(OC)c(Nc2nc3nonc3nc2Nc2cccc(Br)c2)c1` as the compound, how does the growth read?
A: -17.4% (active)

Q: Which growth does the source give for `CCOC(=O)C(=CNc1ccccc1[N+](=O)[O-])C(=O)OCC` here?
A: 101%

Q: Which growth does the source give for `COc1cc2ccccc2cc1C(=O)NC(=S)Nc1ccc(-c2nc3ccccc3[nH]2)cc1` here?
A: 105%

Q: How did the growth turn out when `CCCCS(=O)(=O)Oc1ccc(-c2nc(C)c(C(=O)OCC)s2)cc1C=O` was run?
A: 97.2%
